For eleven compounds, Potency and max activation results are on record in PubChem BioAssay (Tox21).

A short description of assay [1]: Human pregnane X receptor (PXR) small molecule agonists, qHTS cell viability counter screen (AID 1346977). Further: nearly all actives have a fitted effect of over 50% in size. Further: potency means the concentration at half of the fitted maximal effect. The method in brief: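 PXR-Luc HepG2 cells (2,000/well, 5% charcoal-stripped FBS) preincubated 5 hr, then exposed to compounds 24 hr at 37 C. Viability read in the same wells by CellTiter-Fluor fluorescence, reagent added at 23 hr, 1 hr incubation.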
A short description of assay [2]: Caspase-3/7 induction in HepG2 cells by small molecules, qHTS assay (AID 1346978). Further: nearly all actives have a fitted effect of over 15% in size. Further: potency means the concentration at half of the fitted maximal effect. In short, it runs like this:
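Wild-type HepG2 cells, 2,000/well, settled 5 hr at 37 C and 5% CO2, then compound-treated for 17 hr; caspase-3/7 activity read by luminescent Caspase-Glo 3/7 after 30 min at room temperature.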

Assay [3] is described as follows: Caspase-3/7 induction in CHO-K1 cells by small molecules, qHTS cell viability counter screen (AID 1346979). Further: nearly all actives have a fitted effect of over 35% in size. Further: potency means the concentration at half of the fitted maximal effect. The method in brief: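 Wild-type CHO-K1 cells (1,500/well) treated with compound after 5 h plating; after 16 h at 37C, viability read as CellTiter-Fluor fluorescence following 1 h reagent incubation, in the same wells as the caspase read.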
Assay [4] is described as follows: Caspase-3/7 induction in HepG2 cells by small molecules, qHTS cell viability counter screen (AID 1346981). Further: nearly all actives have a fitted effect of over 30% in size. Further: potency means the concentration at half of the fitted maximal effect. In short, it runs like this: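 Fluorescence read-out of live-cell protease activity (CellTiter-Fluor) after 1 hr with reagent. This was measured in the same wells as the caspase-3/7 luminescence, on HepG2 cells exposed to DMSO-dissolved compounds for 16 hr at 37 C.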

For assay [5], the target named is Nuclear receptor subfamily 1 group I member 2 (Homo sapiens) (UniProt O75469). The assay is described as follows: Human pregnane X receptor (PXR) small molecule agonists, qHTS assay (AID 1346982). Further: nearly all actives have a fitted effect of over 35% in size. Further: potency means the concentration at half of the fitted maximal effect. The method in brief:
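HepG2 PXR-Luc reporter line, 5% charcoal-stripped FBS; 5 hr pre-incubation, compound (DMSO) 24 hr at 37 C/5% CO2; ONE-Glo 30 min RT; luminescence read-out.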

The target in assay [6] is Cytochrome P450 2D6 (Homo sapiens) (UniProt P10635). The assay is described as follows: Cytochrome P450 Family 2 Subfamily D Member 6 (CYP2D6) small molecule antagonists: luciferase reporter qHTS assay (AID 1671196). Further: nearly all actives have a fitted effect of over 50% in size. Further: potency means the concentration at half of the fitted maximal effect. In short, it runs like this: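 Luminogenic proluciferin substrate, CYP2D6 enzyme; 10 min RT preincubation with compound, NADPH regeneration system added, 1 h RT. Stop/detection reagent, 20 min RT, luminescence read (RLU). Signal proportional to CYP activity.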

Assay [7] concerns the target Cytochrome P450 2C19 (Homo sapiens) (UniProt P33261). Put plainly: Cytochrome P450 Family 2 Subfamily C Member 19 (CYP2C19) small molecule antagonists: luciferase reporter qHTS assay (AID 1671197). Further: nearly all actives have a fitted effect of over 65% in size. Further: potency means the concentration at half of the fitted maximal effect. The method in brief: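 Light output is proportional to CYP2C19 activity: proluciferin substrate is converted to luciferin, then detected by a luciferin detection reagent that also stops the 1 h, 37C NADPH-driven reaction. Ketoconazole serves as positive control.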

Assay [8] concerns the target Cytochrome P450 1A2 (Homo sapiens) (UniProt P05177). The assay is described as follows: Cytochrome P450 Family 1 Subfamily A Member 2 (CYP1A2) small molecule antagonists: luciferase reporter qHTS assay (AID 1671199). Further: nearly all actives have a fitted effect of over 50% in size. Further: potency means the concentration at half of the fitted maximal effect. The method in brief:
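Luminescence readout (relative luminescence units) after luciferin detection reagent, 20 min RT. Preceded by 1 h room-temperature CYP1A2 reaction with NADPH regeneration solution following 10 min compound preincubation with enzyme and proluciferin substrate. Furafylline positive control.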

Assay [9] has as its target Voltage-gated inwardly rectifying potassium channel KCNH2 (Homo sapiens) (UniProt Q12809). The assay is described as follows: Human Ether-a-go-go-Related Gene (hERG) channel small molecule antagonists: fluorescence cell-based qHTS assay (AID 1671200).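 Further: hERG-expressing U2OS cells given a thallium stimulus after FluxOR II dye loading; series mostly up to about 77 µM; nearly all actives have a fitted effect of over 50% in size.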 In short, it runs like this: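 hERG-U2OS cells plated overnight at 37 C, loaded with FluxOR II dye 1 h at RT in dark; after 10 min, thallium stimulus added. Fluorescence (480/540 nm) read kinetically for 2 min at 1 s intervals.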

In assay [10] the target is Cytochrome P450 2C9 (Homo sapiens) (UniProt P11712). Put plainly: Cytochrome P450 Family 2 Subfamily C Member 9 (CYP2C9) small molecule antagonists: luciferase reporter qHTS assay (AID 1671198). Further: nearly all actives have a fitted effect of over 50% in size. Further: potency means the concentration at half of the fitted maximal effect. In short, it runs like this: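 P450-Glo proluciferin substrate with CYP2C9 enzyme; 10 min RT preincubation, then NADPH regeneration 1 h at 37C; luciferin detection reagent 20 min RT, luminescence in relative luminescence units.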

Assay [11] concerns the target Cytochrome P450 3A4 (Homo sapiens) (UniProt P08684). Put plainly: Cytochrome P450 Family 3 Subfamily A Member 4 (CYP3A4) small molecule antagonists: luciferase reporter qHTS assay (AID 1671201). Further: nearly all actives have a fitted effect of over 50% in size. Further: potency means the concentration at half of the fitted maximal effect. The method in brief: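 P450-Glo CYP3A4 luminescent assay: compounds preincubated 10 min at room temperature with enzyme and proluciferin substrate, NADPH regeneration added, 1 h room-temperature reaction, stopped with luciferin detection reagent; luminescence read after 20 min. Ketoconazole positive control.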

Assay [12] in a line: Caspase-3/7 induction in CHO-K1 cells by small molecules, qHTS assay (AID 1346980). Further: nearly all actives have a fitted effect of over 15% in size. The method in brief:
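Wild-type CHO-K1 cells exposed to compounds for 17hr at 37 C, 5% CO2. Caspase-3/7 activity then measured by Caspase-Glo 3/7 luminescence after 30min at room temperature.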

In assay [13] the target is Nuclear receptor subfamily 1 group I member 2 (Rattus norvegicus) (UniProt Q9R1A7). Put plainly: Rat pregnane X receptor (rPXR) activation by small molecules, qHTS assay (AID 1346983). Further: nearly all actives have a fitted effect of over 20% in size. The note with it: rPXR luciferase reporter cells, One-Glo luminescence, 24 h; max activation: active compounds read high. The method in brief: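 Cell-based rPXR activation assay: rPXR cells, 2,000 per well, rested 5hr at 37 C, then exposed to compounds in DMSO for 24 hr at 37 C. Luciferase activity read by One-Glo luminescence after 30 min at room temperature.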

Assay [14] addresses Nuclear receptor subfamily 1 group I member 2 (Homo sapiens) (UniProt O75469). The assay is described as follows: CYP3A4 induction through human pregnane X receptor (PXR) by small molecules, qHTS assay (AID 1346984). Further: nearly all actives have a fitted effect of over 40% in size. The method in brief: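 HepG2-derived DPX-2 line carrying PXR plus a CYP3A4-promoter luciferase reporter; cells plated 5 hr, compound-exposed 24 hr at 37C. CYP3A4 activity probed with 3uM (final) Luciferin-IPA for 3hr, then luciferase read after One-Glo.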

Unmarked numbers belong to inactive results. Inconclusive results are not listed. Activity calls are given as the source filed them. The call rests on the fitted dose curve; in most records, active means well fitted curve in the direction sought with a large enough effect in the repeat runs; inconclusive means weak or mixed curves; inactive means no such curve, though single readings can be large; an effect the other way counts as inactive or inconclusive.
On the % scale 0 is the no-effect control and ±100 the full control effect.

Sequence of Cytochrome P450 3A4 (Homo sapiens) (P08684 whole entry, looked up): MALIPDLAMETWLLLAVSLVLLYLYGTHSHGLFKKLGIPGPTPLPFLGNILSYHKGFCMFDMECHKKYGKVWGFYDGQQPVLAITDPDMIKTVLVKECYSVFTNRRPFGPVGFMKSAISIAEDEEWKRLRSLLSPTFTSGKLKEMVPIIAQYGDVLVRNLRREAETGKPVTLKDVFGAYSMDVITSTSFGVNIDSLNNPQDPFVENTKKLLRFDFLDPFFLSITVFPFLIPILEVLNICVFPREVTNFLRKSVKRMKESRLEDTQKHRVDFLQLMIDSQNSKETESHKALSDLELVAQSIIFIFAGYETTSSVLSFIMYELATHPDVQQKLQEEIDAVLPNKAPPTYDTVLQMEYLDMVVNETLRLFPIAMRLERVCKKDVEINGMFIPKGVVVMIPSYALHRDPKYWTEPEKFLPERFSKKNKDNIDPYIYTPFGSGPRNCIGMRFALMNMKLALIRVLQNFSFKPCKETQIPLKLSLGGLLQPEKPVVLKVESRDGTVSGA
Sequence of Cytochrome P450 2C19 (Homo sapiens) (P33261 whole entry, looked up): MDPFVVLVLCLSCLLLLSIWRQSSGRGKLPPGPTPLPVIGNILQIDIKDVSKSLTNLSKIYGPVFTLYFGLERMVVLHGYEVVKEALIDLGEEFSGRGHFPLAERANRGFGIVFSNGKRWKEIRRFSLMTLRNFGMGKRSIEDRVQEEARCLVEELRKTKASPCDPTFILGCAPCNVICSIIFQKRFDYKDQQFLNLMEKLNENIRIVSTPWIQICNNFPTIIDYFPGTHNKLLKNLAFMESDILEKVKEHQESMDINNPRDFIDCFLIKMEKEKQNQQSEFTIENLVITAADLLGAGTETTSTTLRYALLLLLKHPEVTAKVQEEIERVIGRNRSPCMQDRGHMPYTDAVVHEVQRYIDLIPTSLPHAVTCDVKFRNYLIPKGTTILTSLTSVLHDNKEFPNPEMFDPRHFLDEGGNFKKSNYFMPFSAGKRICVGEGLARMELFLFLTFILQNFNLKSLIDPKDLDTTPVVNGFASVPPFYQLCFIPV
Sequence of Cytochrome P450 1A2 (Homo sapiens) (P05177 whole entry, looked up): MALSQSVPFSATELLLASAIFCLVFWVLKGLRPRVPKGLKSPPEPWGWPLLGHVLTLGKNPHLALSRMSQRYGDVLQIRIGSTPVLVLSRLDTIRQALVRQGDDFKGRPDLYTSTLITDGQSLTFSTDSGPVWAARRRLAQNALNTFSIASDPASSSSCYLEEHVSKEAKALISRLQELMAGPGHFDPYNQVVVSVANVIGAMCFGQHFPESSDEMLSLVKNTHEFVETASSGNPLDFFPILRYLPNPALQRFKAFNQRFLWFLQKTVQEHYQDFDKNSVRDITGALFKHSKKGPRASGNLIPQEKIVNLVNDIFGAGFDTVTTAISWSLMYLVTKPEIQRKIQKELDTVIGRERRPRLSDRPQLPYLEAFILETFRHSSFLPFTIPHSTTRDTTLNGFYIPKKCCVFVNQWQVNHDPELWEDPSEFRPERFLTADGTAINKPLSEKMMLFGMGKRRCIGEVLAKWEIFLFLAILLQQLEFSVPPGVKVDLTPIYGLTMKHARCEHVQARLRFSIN
Sequence of Cytochrome P450 2C9 (Homo sapiens) (P11712 whole entry, looked up): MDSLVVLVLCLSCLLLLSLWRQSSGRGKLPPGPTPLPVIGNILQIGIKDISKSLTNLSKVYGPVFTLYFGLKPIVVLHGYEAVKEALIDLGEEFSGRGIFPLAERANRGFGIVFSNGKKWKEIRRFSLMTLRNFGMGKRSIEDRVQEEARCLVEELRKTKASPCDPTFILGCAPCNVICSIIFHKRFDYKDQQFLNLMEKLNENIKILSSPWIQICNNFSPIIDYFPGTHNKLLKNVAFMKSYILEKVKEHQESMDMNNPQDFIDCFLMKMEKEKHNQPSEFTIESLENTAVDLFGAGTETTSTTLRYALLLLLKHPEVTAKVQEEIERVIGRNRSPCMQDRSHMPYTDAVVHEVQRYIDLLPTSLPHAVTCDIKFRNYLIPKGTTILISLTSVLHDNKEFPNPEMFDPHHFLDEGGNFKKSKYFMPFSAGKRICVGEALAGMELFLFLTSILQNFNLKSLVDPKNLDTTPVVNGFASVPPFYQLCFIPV
Sequence of Nuclear receptor subfamily 1 group I member 2 (Homo sapiens) (O75469 whole entry, looked up): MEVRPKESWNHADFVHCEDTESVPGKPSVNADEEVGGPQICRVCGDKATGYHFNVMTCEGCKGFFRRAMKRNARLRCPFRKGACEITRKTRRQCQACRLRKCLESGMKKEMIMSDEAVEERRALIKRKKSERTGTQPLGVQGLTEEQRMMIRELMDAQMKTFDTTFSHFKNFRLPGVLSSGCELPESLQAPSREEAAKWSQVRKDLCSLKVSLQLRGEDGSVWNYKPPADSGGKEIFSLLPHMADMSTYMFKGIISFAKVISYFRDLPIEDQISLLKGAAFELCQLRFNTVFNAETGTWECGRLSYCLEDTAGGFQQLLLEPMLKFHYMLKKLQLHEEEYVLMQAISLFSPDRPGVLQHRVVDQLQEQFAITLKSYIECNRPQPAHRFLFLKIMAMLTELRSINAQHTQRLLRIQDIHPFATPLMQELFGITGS
Sequence of Cytochrome P450 2D6 (Homo sapiens) (P10635 whole entry, looked up): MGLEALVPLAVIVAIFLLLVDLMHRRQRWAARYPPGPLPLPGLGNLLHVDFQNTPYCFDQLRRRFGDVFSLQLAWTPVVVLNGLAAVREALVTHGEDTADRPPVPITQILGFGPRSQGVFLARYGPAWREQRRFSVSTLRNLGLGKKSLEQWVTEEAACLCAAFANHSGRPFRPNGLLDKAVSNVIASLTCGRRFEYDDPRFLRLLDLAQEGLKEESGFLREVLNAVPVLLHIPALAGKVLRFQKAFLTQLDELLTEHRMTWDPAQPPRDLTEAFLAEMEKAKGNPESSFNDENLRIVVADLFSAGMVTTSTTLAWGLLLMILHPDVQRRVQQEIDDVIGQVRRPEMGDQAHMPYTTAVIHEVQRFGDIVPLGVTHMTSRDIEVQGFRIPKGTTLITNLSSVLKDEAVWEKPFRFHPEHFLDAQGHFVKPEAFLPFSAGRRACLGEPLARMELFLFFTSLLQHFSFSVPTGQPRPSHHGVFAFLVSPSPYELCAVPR
Sequence of Voltage-gated inwardly rectifying potassium channel KCNH2 (Homo sapiens) (Q12809 whole entry, looked up): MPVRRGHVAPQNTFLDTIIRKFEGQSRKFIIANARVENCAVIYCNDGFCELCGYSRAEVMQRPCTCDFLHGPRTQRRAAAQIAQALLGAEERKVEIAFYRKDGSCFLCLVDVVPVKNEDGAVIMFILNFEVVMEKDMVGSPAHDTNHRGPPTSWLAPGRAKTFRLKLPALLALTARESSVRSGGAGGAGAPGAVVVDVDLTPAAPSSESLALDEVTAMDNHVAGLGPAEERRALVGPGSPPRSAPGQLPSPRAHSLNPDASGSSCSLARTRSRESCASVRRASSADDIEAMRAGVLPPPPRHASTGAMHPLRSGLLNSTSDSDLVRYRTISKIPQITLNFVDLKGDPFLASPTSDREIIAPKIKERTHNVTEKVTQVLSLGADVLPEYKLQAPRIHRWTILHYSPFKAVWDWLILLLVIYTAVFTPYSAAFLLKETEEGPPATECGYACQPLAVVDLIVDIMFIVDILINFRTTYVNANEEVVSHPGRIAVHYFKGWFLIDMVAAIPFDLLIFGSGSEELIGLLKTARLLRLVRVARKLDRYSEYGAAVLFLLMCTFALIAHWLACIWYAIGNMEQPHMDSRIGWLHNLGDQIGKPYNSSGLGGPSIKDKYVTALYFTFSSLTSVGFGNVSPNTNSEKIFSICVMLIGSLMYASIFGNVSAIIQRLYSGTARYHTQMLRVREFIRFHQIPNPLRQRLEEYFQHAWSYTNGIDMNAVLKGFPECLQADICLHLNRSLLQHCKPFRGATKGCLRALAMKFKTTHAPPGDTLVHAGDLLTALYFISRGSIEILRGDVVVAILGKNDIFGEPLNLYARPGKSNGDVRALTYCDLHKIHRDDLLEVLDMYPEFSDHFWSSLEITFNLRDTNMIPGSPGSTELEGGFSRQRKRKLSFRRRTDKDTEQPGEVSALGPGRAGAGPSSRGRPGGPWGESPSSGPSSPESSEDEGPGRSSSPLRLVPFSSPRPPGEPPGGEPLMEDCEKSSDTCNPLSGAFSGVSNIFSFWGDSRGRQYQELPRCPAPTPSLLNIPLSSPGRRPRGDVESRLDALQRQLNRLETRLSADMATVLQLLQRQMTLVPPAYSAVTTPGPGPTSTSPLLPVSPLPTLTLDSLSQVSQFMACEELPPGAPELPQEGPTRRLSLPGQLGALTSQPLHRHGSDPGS
Sequence of Nuclear receptor subfamily 1 group I member 2 (Rattus norvegicus) (Q9R1A7 whole entry, looked up): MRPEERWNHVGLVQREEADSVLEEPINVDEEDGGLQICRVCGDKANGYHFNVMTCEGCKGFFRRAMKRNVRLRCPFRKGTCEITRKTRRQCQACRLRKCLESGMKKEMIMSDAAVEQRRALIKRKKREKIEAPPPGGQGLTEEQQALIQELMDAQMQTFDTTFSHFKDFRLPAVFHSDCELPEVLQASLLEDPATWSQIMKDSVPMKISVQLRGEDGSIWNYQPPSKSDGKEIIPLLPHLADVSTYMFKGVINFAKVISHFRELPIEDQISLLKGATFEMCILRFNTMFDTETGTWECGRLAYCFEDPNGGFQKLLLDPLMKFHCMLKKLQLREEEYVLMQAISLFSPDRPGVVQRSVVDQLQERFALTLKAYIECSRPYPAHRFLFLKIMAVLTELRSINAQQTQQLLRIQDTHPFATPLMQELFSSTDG

`Cc1c(C)c2c(c(C)c1OC(=O)CCC(=O)OCCO)CC[C@@](C)(CCC[C@H](C)CCC[C@H](C)CCCC(C)C)O2`: the Potency entry in assay [1], in assay [2], in assay [3], in assay [4], in [5] and in [6] was “inactive” each time. Moreover, the Potency entry in [7] and in assay [9] was “inactive” throughout. Besides, the Potency in assay [8] was 27.5 µM (active).

As to `CN1C[C@H](C(=O)N[C@]2(C)O[C@@]3(O)[C@@H]4CCCN4C(=O)[C@H](Cc4ccccc4)N3C2=O)C[C@@H]2c3cccc4[nH]cc(c34)C[C@H]21`, the Potency in assay [1] is 21.1 µM (active); in [3], 26.6 µM (active); in assay [4], 26.6 µM (active); in assay [5], 10.6 µM (active). The Potency entry in assay [8] is “inactive”.

Turning to `COc1cc(C(=O)NC2CCN(C)CC2)ccc1Nc1ncc2c(n1)N(C1CCCC1)CC(F)(F)C(=O)N2C`, the Potency is 8.88 µM (active) in [1]; 22.3 µM (active) in [2]; 0.499 µM (active) in assay [3]; 15.8 µM (active) in assay [4]; 19.9 µM (active) in assay [5]; 29.1 µM (active) in assay [10]. Also, the Potency result in [6], in [8] and in assay [9] was “inactive” throughout.

On to `CNC(=O)c1cnn(-c2nc(N)c3ncn([C@@H]4O[C@H](CO)[C@@H](O)[C@H]4O)c3n2)c1`, for which the Potency result in assay [1], in assay [2], in [3], in assay [4], in assay [5] and in [7] was “inactive” each time. For the same compound, the Potency entry in [10], in [8] and in [11] was “inactive” throughout.

Regarding `O=C1NC(=O)c2cc([N+](=O)[O-])ccc21`, the Potency entry in assay [1], in assay [2], in assay [3], in assay [4] and in assay [9] was “inactive” each time. Moreover, the Potency was 61.6 µM (active) in assay [5]; 63.8 µM (active) in [6]; 71.6 µM (active) in assay [7]; 28.5 µM (active) in assay [8]; 32 µM (active) in assay [11].

In the case of `C=C/C(C)=C/C/C=C(\C)CCC=C(C)C`, the Potency entry in assay [1], in assay [2], in [12], in [4], in assay [8] and in assay [9] was “inactive” throughout. Moreover, the Potency in assay [5] is 27.3 µM (active); in assay [10], 31.7 µM (active); in [11], 15.9 µM (active).

As for `c1csc(SSc2cccs2)c1`, the Potency is 27.3 µM (active) in [1]; 34.4 µM (active) in [3]; 9.69 µM (active) in assay [5]; 5.03 µM (active) in assay [7]; 5.03 µM (active) in assay [10]; 31.7 µM (active) in assay [8]. Besides, the Potency result in assay [2], in [4], in assay [9] and in assay [11] was “inactive” throughout.

For `CN1CC(=O)N2[C@H](c3ccc4c(c3)OCO4)c3[nH]c4ccccc4c3C[C@@H]2C1=O`, the Potency result in assay [1], in assay [2], in assay [12], in [6], in assay [7] and in assay [9] was “inactive” each time. The max activation in assay [13] was 0.614%.

In the case of `CC(C)(O)c1ccc(CNC(=O)c2cccnc2Oc2ccc3nonc3c2)cc1`, the Potency result in assay [1], in assay [2] and in assay [5] was “inactive” each time. In addition, the Potency in assay [10] and in assay [11] was 25.2 µM (active) each time.

With `CCC=CC#N`, the Potency result in assay [1], in [2], in assay [3], in [10] and in assay [11] was “inactive” each time. The Potency in [5] is 47.1 µM (active).

For `O=C(CCCN1CC=C(n2c(=O)[nH]c3ccccc32)CC1)c1ccc(F)cc1`, the Potency result in assay [2], in [3], in [12], in assay [4], in assay [14] and in assay [7] was “inactive” each time. Besides, the Potency result in assay [10], in assay [8] and in assay [11] was “inactive” each time. Also, in assay [13], the max activation was 0.857%. The Potency in assay [6] is 2.45 µM (active).
